Assay [1] concerns the target Ribosomal protein S6 kinase beta-1 (Homo sapiens) (UniProt P23443). The following applies: at 1 µM.
For assay [2] the target is unchanged. Particulars: at 10 µM.
Assay [3] concerns the target Serine/threonine-protein kinase Nek6 (Homo sapiens) (UniProt Q9HC98). The following applies: at 1 µM.
Assay [4] has the same target. The following applies: at 10 µM.
Assay [5] concerns the target Serine/threonine-protein kinase Nek7 (Homo sapiens) (UniProt Q8TDX7). Particulars: at 10 µM.
For assay [6], the target named is T1, Serine/threonine-protein kinase NLK (Homo sapiens) (UniProt Q9UBE8).
T1 sequence (whole entry): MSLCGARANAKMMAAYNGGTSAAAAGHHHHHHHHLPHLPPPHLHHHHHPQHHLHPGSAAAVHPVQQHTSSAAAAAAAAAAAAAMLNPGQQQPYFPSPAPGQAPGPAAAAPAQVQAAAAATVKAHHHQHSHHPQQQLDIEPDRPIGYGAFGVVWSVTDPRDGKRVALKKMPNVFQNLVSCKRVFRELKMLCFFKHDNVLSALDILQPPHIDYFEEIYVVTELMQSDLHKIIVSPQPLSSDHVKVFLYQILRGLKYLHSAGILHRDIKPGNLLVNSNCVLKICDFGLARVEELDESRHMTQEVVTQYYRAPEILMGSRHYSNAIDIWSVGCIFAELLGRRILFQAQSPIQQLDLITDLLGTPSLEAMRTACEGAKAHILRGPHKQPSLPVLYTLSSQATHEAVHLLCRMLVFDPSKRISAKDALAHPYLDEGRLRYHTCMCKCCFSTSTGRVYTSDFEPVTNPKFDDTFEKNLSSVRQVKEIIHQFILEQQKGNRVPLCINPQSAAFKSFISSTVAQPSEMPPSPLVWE
Particulars: at 1 µM.

The target of assay [7] is T1, Serine/threonine-protein kinase NLK (Homo sapiens). The following applies: at 10 µM.
In assay [8] the target is Serine/threonine-protein kinase PAK 2 (Homo sapiens) (UniProt Q13177). Particulars: at 1 µM.
Assay [9] has the same target. Particulars: at 10 µM.
For assay [10], the target named is Serine/threonine-protein kinase PAK 4 (Homo sapiens) (UniProt O96013). Particulars: at 1 µM.
For assay [11] the target is unchanged. Particulars: at 10 µM.
Assay [12] has as its target Serine/threonine-protein kinase PAK 5 (Homo sapiens) (UniProt Q9P286). Particulars: at 1 µM.
Assay [13] has the same target. The following applies: at 10 µM.
For assay [14], the target named is Serine/threonine-protein kinase PAK 6 (Homo sapiens) (UniProt Q9NQU5). Particulars: at 1 µM.
For assay [15] the target is unchanged. Particulars: at 10 µM.
Assay [16] has as its target PAS domain-containing serine/threonine-protein kinase (Homo sapiens) (UniProt Q96RG2). Particulars: at 10 µM.
In assay [17] the target is Activated CDC42 kinase 1 (Homo sapiens) (UniProt Q07912). Particulars: at 1 µM.
For assay [18] the target is unchanged. Particulars: at 10 µM.
The target in assay [19] is ALK tyrosine kinase receptor (Homo sapiens) (UniProt Q9UM73). The following applies: at 1 µM.
For assay [20], the target named is Serine/threonine-protein kinase Nek7 (Homo sapiens) (UniProt Q8TDX7). The following applies: at 1 µM.
Chain of Serine/threonine-protein kinase Nek7 (Homo sapiens) (Q8TDX7 whole entry, looked up): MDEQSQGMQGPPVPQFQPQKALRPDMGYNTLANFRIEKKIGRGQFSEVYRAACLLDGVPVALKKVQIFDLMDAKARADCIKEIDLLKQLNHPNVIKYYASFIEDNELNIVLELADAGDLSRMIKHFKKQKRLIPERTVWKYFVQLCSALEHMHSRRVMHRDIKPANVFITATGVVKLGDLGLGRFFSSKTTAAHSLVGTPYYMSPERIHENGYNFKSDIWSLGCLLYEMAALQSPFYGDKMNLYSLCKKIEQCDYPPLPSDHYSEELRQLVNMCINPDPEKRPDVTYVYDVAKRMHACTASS

Chain of ALK tyrosine kinase receptor (Homo sapiens) (Q9UM73 19-1620 limits assumed): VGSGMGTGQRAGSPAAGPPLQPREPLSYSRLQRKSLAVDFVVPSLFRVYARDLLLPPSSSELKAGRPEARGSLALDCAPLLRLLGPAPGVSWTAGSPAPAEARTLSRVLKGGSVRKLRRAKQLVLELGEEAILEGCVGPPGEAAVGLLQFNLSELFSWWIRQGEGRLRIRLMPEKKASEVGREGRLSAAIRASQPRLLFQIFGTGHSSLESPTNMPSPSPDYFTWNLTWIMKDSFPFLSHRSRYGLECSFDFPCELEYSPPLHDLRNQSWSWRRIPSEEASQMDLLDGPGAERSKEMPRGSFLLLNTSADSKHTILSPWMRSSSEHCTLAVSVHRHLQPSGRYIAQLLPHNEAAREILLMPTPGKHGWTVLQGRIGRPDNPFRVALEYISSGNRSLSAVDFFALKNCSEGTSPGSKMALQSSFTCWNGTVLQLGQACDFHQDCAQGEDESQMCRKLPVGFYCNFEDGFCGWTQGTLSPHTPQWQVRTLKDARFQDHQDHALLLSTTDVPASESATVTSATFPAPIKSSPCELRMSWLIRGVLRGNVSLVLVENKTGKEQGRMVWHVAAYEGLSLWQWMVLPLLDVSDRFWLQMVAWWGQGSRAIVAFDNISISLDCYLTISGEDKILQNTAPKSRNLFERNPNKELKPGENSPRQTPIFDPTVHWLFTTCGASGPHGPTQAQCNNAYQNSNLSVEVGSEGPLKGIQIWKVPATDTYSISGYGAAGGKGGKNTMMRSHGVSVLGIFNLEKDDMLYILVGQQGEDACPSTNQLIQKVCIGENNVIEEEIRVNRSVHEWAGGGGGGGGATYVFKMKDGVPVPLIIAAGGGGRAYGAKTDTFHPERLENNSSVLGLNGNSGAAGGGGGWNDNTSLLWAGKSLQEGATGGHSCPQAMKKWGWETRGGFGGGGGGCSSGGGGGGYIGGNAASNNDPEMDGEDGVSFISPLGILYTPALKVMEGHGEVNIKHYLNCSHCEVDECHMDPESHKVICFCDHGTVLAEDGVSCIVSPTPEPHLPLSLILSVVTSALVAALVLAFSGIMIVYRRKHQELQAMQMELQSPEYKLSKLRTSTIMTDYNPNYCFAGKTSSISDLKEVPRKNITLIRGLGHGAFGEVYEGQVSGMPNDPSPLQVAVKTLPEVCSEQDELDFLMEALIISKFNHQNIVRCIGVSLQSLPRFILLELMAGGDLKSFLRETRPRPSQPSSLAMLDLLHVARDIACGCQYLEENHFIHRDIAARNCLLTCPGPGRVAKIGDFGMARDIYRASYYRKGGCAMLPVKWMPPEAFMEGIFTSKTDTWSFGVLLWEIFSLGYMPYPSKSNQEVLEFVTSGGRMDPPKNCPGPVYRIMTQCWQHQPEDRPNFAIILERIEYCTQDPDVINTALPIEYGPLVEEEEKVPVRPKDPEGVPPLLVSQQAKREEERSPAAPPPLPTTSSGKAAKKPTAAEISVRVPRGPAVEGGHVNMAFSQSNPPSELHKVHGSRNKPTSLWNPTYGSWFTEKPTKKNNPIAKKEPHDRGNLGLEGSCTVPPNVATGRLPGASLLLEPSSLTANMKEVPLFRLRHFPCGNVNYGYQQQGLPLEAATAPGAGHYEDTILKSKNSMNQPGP
Chain of Ribosomal protein S6 kinase beta-1 (Homo sapiens) (P23443 whole entry, looked up): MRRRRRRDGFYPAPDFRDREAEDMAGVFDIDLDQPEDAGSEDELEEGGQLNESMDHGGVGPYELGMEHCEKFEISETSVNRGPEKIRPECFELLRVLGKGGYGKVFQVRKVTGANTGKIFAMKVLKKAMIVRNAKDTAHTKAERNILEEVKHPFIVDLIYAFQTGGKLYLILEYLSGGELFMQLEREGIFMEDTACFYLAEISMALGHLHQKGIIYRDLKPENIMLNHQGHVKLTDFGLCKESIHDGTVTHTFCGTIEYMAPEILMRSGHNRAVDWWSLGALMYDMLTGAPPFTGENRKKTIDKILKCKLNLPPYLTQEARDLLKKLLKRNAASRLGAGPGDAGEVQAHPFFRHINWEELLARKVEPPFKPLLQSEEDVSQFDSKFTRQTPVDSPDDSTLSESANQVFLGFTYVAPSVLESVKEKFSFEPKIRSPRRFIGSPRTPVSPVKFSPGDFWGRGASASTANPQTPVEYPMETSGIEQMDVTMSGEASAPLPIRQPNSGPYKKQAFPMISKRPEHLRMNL
Chain of Activated CDC42 kinase 1 (Homo sapiens) (Q07912 whole entry, looked up): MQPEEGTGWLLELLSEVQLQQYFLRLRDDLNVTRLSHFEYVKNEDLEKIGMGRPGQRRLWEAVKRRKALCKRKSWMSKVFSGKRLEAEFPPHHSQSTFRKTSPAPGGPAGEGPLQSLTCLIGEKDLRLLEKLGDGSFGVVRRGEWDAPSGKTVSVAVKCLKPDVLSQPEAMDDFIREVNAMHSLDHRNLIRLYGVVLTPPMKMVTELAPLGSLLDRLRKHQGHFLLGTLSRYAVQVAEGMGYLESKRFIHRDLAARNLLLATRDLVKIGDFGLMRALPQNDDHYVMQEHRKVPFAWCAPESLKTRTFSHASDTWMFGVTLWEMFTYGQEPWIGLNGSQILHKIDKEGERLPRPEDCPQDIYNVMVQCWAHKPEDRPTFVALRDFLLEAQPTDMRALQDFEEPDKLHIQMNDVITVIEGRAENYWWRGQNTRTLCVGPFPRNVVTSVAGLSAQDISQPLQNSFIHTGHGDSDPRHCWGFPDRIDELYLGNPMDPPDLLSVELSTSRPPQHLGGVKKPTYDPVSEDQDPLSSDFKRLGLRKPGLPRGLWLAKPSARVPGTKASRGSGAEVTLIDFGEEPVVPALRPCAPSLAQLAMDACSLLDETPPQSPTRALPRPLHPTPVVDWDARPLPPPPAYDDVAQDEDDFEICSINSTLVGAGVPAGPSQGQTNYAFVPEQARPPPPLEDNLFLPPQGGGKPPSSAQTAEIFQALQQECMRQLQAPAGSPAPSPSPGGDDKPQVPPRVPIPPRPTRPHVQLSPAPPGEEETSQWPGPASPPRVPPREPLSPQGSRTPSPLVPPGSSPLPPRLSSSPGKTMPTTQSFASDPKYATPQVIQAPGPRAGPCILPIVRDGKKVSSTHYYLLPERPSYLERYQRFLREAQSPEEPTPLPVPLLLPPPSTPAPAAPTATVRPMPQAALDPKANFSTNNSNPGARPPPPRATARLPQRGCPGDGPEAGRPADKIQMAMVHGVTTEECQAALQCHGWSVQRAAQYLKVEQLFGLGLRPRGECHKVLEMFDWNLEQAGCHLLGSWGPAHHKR
Chain of Serine/threonine-protein kinase PAK 5 (Homo sapiens) (Q9P286 whole entry, looked up): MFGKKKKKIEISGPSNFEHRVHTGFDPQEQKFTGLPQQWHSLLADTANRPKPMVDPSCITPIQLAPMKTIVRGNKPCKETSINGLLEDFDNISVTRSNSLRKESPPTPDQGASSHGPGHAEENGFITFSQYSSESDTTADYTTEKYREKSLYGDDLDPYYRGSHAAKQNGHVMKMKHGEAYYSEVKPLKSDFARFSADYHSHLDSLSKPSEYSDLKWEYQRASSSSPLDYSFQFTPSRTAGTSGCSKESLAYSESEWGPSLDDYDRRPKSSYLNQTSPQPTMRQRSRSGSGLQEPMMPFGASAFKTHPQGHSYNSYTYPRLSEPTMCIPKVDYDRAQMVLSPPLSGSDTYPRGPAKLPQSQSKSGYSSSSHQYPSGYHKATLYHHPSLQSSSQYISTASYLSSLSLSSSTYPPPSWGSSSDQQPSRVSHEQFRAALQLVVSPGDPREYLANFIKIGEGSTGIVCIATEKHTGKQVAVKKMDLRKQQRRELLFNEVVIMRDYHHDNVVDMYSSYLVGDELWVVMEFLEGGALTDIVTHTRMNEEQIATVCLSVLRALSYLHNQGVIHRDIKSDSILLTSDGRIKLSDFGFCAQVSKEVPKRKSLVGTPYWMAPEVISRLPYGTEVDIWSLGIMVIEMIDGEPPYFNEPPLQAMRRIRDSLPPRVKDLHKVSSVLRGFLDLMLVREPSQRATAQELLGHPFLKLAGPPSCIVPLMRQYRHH
Chain of Serine/threonine-protein kinase PAK 6 (Homo sapiens) (Q9NQU5 whole entry, looked up): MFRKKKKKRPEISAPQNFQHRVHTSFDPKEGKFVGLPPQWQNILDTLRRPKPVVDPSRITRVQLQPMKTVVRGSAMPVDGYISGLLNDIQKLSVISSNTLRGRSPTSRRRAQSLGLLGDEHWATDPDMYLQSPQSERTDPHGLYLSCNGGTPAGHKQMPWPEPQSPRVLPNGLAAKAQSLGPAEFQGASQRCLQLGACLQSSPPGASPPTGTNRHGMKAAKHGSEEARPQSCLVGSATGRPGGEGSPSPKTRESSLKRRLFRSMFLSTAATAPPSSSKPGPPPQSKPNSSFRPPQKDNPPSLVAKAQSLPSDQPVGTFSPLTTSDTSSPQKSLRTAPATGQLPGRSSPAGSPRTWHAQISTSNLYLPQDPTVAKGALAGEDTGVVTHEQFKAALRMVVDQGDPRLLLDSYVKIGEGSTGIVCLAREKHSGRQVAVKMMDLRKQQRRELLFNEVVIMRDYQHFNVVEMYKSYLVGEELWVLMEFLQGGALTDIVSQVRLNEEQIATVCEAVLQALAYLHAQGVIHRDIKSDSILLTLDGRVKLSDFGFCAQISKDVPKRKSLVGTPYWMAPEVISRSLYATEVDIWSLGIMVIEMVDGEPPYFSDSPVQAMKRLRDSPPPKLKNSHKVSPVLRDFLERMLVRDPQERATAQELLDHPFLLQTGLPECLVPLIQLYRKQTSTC

As to `O=C1c2ccccc2-[n+]2ccc3c([nH]c4ccccc43)c21`, the residual activity in assay [1] was 86%; in assay [2], 54%; in assay [3], 109% (inactive); in [4], 104%; in [5], 101% (inactive); in [6], 86%. Also, the residual activity came to 70% in assay [7]; 107% in assay [8]; 94% in [9]; 90% in assay [10]; 92% in [11]; 82% in assay [12]. Further, the residual activity amounted to 90% in assay [13]; 102% in assay [14]; 84% in [15]; 119% in [16]; 77% in assay [17]; 55% in assay [18]. In addition, in assay [19], the residual activity turned out to be 85%.

Consider `COc1cc2ncnc(N3CCN(C(=O)Nc4ccc(Oc5ccccc5)cc4)CC3)c2cc1OC`, for which the residual activity in [3] is 91% (inactive); in assay [4], 126%; in [20], 97% (inactive); in assay [5], 113% (inactive); in assay [6], 88%; in [7], 89%. Besides, the residual activity in [8] is 110%; in assay [9], 86%; in assay [10] it was 94%; in assay [11] it was 84%; in assay [12], 91%; in [13], 122%. The residual activity is 112% in assay [14], 68% in assay [17], 54% in assay [18] and 73% in assay [19].

As for `Oc1ccc(Nc2nc(-c3ccc(Cl)cc3)cs2)cc1`, the residual activity was 119% in assay [1]; 87% in assay [2]; 116% (inactive) in [3]; 123% in [4]; 110% (inactive) in assay [20]; 106% (inactive) in assay [5]. Also, the residual activity in [6] stood at 110%; in assay [7], 74%; in assay [8], 105%; in [9], 106%; in assay [10], 103%; in assay [11], 98%. Besides, the residual activity in assay [12] is 106%; in assay [13], 104%; in [14], 109%; in assay [15] it was 103%; in assay [16], 126%; in assay [17], 89%. In addition, the results for the residual activity in assay [18] and in assay [19] were 80% and 82%, respectively.

Regarding `CO[C@H]1[C@@H](OC)C[C@H](C)[C@@H](OC)C2=CC(=O)C=C(NC(=O)/C(C)=C/C=C/[C@H](OC)[C@@H](OC(N)=O)/C(C)=C/[C@@H]1C)C2=O`, the residual activity in assay [1] is 75%; in assay [2], 43%; in assay [3], 103% (inactive); in assay [4] it was 112%; in assay [20], 89% (inactive); in assay [5], 76% (inactive). Besides, the residual activity in assay [6] came out at 110%; in assay [7] it was 83%; in assay [8], 108%; in assay [9] it was 83%; in [10], 106%; in [11] it was 92%. Moreover, the residual activity in [12] came to 92%; in assay [13], 64%; in assay [14], 99%; in [15], 84%; in assay [16], 59%; in [17] it was 92%. For the same molecule, the values for the residual activity in assay [18] and in assay [19] were 72% and 71%, respectively.

As for `CC(=O)O/N=C1\C(=C2\C(=O)Nc3cc(Br)ccc32)Nc2ccccc21`, the residual activity in assay [1] was 84%; in assay [2], 36%; in assay [3], 108% (inactive); in assay [4], 110%; in assay [20], 98% (inactive); in assay [5], 111% (inactive). Further, the residual activity amounted to 90% in [6]; 80% in assay [7]; 104% in assay [8]; 100% in assay [9]; 100% in [10]; 67% in assay [11]. For the same molecule, the residual activity in assay [12] worked out at 88%; in [13] it was 63%; in assay [14] it was 89%; in assay [15], 67%; in assay [16], 108%; in [17], 48%. The residual activity in [18] worked out at 15%; in [19], 58%.

On to `Nc1cccc(-c2cc3c(Oc4cccc(O)c4)ncnc3[nH]2)c1`, for which the residual activity was 71% in [1]; 49% in [2]; 79% in assay [6]; 33% in assay [7]; 105% in assay [8]; 70% in assay [9]. In addition, the residual activity in assay [10] was 63%; in assay [11] it was 19%; in assay [12], 87%; in [13] it was 31%; in [14], 86%; in [15], 48%. Also, the residual activity in [16] was 101%; in assay [17] it was 10%; in assay [18], -1%; in assay [19], 42%.

Regarding `CNc1cc2c(Nc3cccc(Br)c3)ncnc2cn1`, the residual activity is 126% in assay [1]; 145% in [2]; 94% (inactive) in assay [3]; 108% in assay [4]; 94% (inactive) in assay [20]; 95% (inactive) in assay [5]. For the same molecule, the residual activity in [6] amounted to 87%; in [7] it was 45%; in [8], 111%; in assay [9] it was 99%; in [10] it was 88%; in [11], 65%. Besides, the residual activity was determined as 97% in assay [12]; 104% in [13]; 101% in assay [14]; 89% in assay [15]; 57% in [16]; 46% in [17]. Also, the figures for the residual activity in [18] and in assay [19] were 11% and 78%, respectively.

Regarding `O=C1Nc2ccccc2/C1=C1/Nc2ccccc2/C1=N\OCCC(O)CO` (stereo unspecified), the residual activity in [1] is 20%; in assay [2], 6%; in [3] it was 113% (inactive); in assay [4], 113%; in [20], 104% (inactive); in [7] it was 70%. In addition, the residual activity in assay [8] came to 80%; in assay [9], 78%; in assay [10], 44%; in assay [11] it was 12%; in assay [12], 61%; in [13], 30%. The residual activity was 81% in [14]; 27% in [15]; 116% in assay [16]; 14% in assay [17]; 1% in [18]; 24% in [19].

Consider `O=C1Nc2ccc(Br)cc2/C1=C\c1cc2c([nH]1)CCCC2`, for which the residual activity is 84% in [1]; 51% in [2]; 104% (inactive) in assay [3]; 102% in [4]; 101% (inactive) in assay [20]; 102% (inactive) in [5]. For the same molecule, the residual activity in assay [6] was determined as 97%; in [7], 97%; in [8] it was 113%; in [9], 100%; in [10], 84%; in assay [11] it was 77%. The residual activity amounted to 105% in [13]; 98% in [16]; 54% in assay [17]; 50% in assay [18]; 76% in assay [19].

The record behind these values is ChEMBL document CHEMBL2218924, “A broad activity screen in support of a chemogenomic map for kinase signalling research and drug discovery” (Biochem J, 2013).
